{
  "source": "the supplement of paper PMC7156485",
  "note": "Several values for one entry are separate records, joined by “and”; a condition that tells them apart may be missing. Equal values may be shown once. Where a name gives a salt, the structure may show the parent alone. ± gives the standard deviation of the averaged measurements.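 Also: TDF denotes transformed human dermal fibroblasts of mesenchymal origin.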",
  "data": [
    {"tested_on": "HCC1569", "assay": "cell number relative to DMSO (% of DMSO); higher = more cells (less growth inhibition / toxicity)", "settings": "concentration: 10 µM; 24 h", "outline": "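Compounds were applied at 10 µM for 24 h at 37 °C, in triplicate, to HCC1569 and TDF cells. The cells were then fixed and stained for H1.0, and nuclei were counterstained with DAPI. Nuclear H1.0 intensity or cell number is reported relative to the plate control as a percent, taking the median of replicates. Smoothing for positional effects was applied to HCC1569 values only.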", "values": [
      {"compound": "O=c1cc(O)cc(C=Cc2ccc(O)c(O)c2)o1", "note": "[Hispidin]", "cell number": 97.3},
      {"compound": "CS(=O)c1ccc(-c2nc(-c3ccc(F)cc3)c(-c3ccncc3)[nH]2)cc1", "note": "(stereo not given)", "cell number": 92.7},
      {"compound": "CC(C)Cc1ccc(CC(=O)O)cc1", "note": "[(4-isobutylphenyl)acetic acid]", "cell number": 101},
      {"compound": "COc1cc2c(cc1OC)-c1cc(=Nc3c(C)cc(C)cc3C)n(C)c(=O)n1CC2.Cl", "note": "[Trequinsin hydrochloride]", "cell number": 96.4},
      {"compound": "O=C(O)CNC(=O)C(=O)O", "note": "[2-(carboxymethylamino)-2-oxoacetic acid]", "cell number": 103},
      {"compound": "CC(c1cc2ccccc2s1)N(O)C(N)=O", "note": "(stereo not given) [Zileuton]", "cell number": 102},
      {"compound": "O=C(C1CCCCC1)N1CC(=O)N2CCc3ccccc3C2C1", "note": "(stereo not given) [Praziquantel]", "cell number": "101 ± 4.6"},
      {"compound": "Clc1ccc(CCC(Cn2ccnc2)Sc2c(Cl)cccc2Cl)cc1.O=[N+]([O-])O", "note": "(stereo not given) [Butoconazole nitrate]", "cell number": 98.1},
      {"compound": "COCC(=O)NCC=Cc1ccc2ncnc(Nc3ccc(Oc4ccc(C)nc4)c(C)c3)c2c1", "cell number": 76.8},
      {"compound": "COc1cc2ncc(-c3ccccc3)nc2cc1OC", "cell number": 100},
      {"compound": "CN(C)c1ccc(O)c2c1CC1CC3C(N(C)C)C(=O)C(C(N)=O)=C(O)C3(O)C(=O)C1=C2O.Cl", "note": "(stereo not given)", "cell number": 99.2},
      {"compound": "C=CC(=O)Nc1cc2c(Nc3ccc(F)c(Cl)c3)ncnc2cc1OCCCN1CCOCC1.Cl.Cl", "note": "[Canertinib]", "cell number": 75.8},
      {"compound": "c1ccc(C(OC2CCN(CCCc3nn[nH]n3)CC2)c2ccccc2)cc1", "note": "[4-(benzhydryloxy)-1-[3-(1H-tetraazol-5-yl)propyl]piperidine]", "cell number": 104},
      {"compound": "COc1cc2ncnc(Nc3ccc(NC(=O)c4ccccc4)cc3)c2cc1OC", "note": "[Aurora Kinase Inhibitor II]", "cell number": 77.8},
      {"compound": "OCC(CO)(CO)NCC(O)Cn1c2ccc(Cl)cc2c2cc(Cl)ccc21", "note": "(stereo not given)", "cell number": 74.3},
      {"compound": "COc1nc(C)nc(Cl)c1NC1=NCCN1.Cl", "note": "[Moxonidine hydrochloride]", "cell number": 102},
      {"compound": "N#Cc1c(-c2ccccc2)no[n+]1[O-]", "note": "[4-Phenyl-3-furoxancarbonitrile]", "cell number": 64.2},
      {"compound": "N#CC(=C(N)Sc1ccc(N)cc1)c1ccccc1C(F)(F)F", "note": "[MEK1/2 Inhibitor]", "cell number": 100},
      {"compound": "CC[N+](CC)(CC)CC(=O)Nc1c(C)cccc1C.[Br-]", "note": "[Lidocaine N-ethyl bromide quaternary salt]", "cell number": 106},
      {"compound": "CCOC(=O)CN1C(=O)c2ccc3c4c(ccc(c24)C1=O)C(=O)N(CC(=O)OCC)C3=O", "cell number": 104},
      {"compound": "Cc1nn(C)c2nc(NNC(=O)Nc3cc(Cl)nc(Cl)c3)cc(C(C)C)c12", "cell number": 66},
      {"compound": "CCCOc1cc2c(cc1\\C(C)=C/C=C/C(C)=C/C(=O)O)C(C)(C)CCC2(C)C", "cell number": 97.9},
      {"compound": "CC(Cc1ccc(O)c(O)c1)C(C)Cc1ccc(O)c(O)c1", "note": "(stereo not given)", "cell number": "72.5 and 72.1"},
      {"compound": "CS(=O)(=O)c1ccc(C2=C(c3ccccc3)C(=O)OC2)cc1", "note": "[Rofecoxib]", "cell number": 98.3},
      {"compound": "CCCCCC=CCC=CCC=CCC=CCCCC(=O)OC(CO)CO", "note": "[2-Arachidonoylglycerol]", "cell number": 104},
      {"compound": "CC1(C)OC2CC(=O)OCC23C1CC(=O)C1(C)C3CCC2(C)C(c3ccoc3)OC(=O)C3OC321", "note": "(stereo not given) [Limonin]", "cell number": 103},
      {"compound": "CCCCCCCC/C=C\\CCCCCCCC(=O)NCc1ccc(O)c(OC)c1", "note": "[(9Z)-N-(4-hydroxy-3-methoxybenzyl)-9-octadecenamide]", "cell number": 40.4},
      {"compound": "CC1(C)CCC(C)(C)c2cc(C(=O)Nc3ccc(C(=O)O)cc3)ccc21", "cell number": 101},
      {"compound": "O=c1c(-c2ccc(O)cc2)coc2cc(OC3OC(CO)C(O)C(O)C3O)ccc12", "note": "(stereo not given) [Daidzin]", "cell number": 95.7},
      {"compound": "O.O.O=c1c(O)c(-c2ccc(O)c(O)c2)oc2cc(O)cc(O)c12", "note": "[Quercetin dihydrate]", "cell number": 88.6},
      {"compound": "O=C(Nc1cccc(Nc2ncc(Br)c(NCCc3cnc[nH]3)n2)c1)N1CCCC1", "cell number": 51.2},
      {"compound": "CC(C(O)c1ccc(O)cc1)N1CCC(Cc2ccccc2)CC1", "note": "(stereo not given) [Ifenprodil tartrate]", "cell number": 104},
      {"compound": "COC(=O)C1=C(C)NC(C)=C(C(=O)OCCN(C)Cc2ccccc2)C1c1cccc([N+](=O)[O-])c1.Cl", "note": "(stereo not given) [Nicardipine.HCl]", "cell number": 96.8},
      {"compound": "CCCCCCCCCCCC=CCCCCCCC(=O)O", "note": "[8(Z)-Eicosenoic acid]", "cell number": 103},
      {"compound": "CC(C)(C)c1ccc(S(=O)(=O)NCc2ccc(C(=O)Nc3cccnc3)cc2)cc1", "cell number": 98.2},
      {"compound": "COc1ccc2c(c1OC)C(=O)OC2C1c2c(cc3c(c2OC)OCO3)CCN1C", "note": "(racemic)", "cell number": 98.6},
      {"compound": "CCOC(=O)C1=C(COCCN)NC(C)=C(C(=O)OC)C1c1ccccc1Cl", "note": "(stereo not given) [Amlodipine]", "cell number": 98.4},
      {"compound": "CN(C)CCC=C1c2ccccc2Sc2ccc(Cl)cc21.Cl", "note": "[Chlorprothixene hydrochloride]", "cell number": 90.2},
      {"compound": "O=c1[nH]c(=O)c2nc3ccccc3nc2[nH]1", "note": "[Alloxazine]", "cell number": 101},
      {"compound": "CCCCCC=CCC=CCC=CCC=CCCCC(=O)OC(COCCCCCCCCCCCCCCCC)COP(=O)([O-])OCC[N+](C)(C)C", "note": "(stereo not given) [Arachidonyl-PAF]", "cell number": 98}
    ]}
  ]
}
